The record followed here is PubChem BioAssay.

The nature of experiment [1]: inhibitors of TNFa-induced NFkB p65 translocation, primary screen, imaging, HUVEC, MLSMR starter and 10KST1 sets (AID 438).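 For inhibition: signal is the nuclear over cytoplasmic p65 intensity ratio per well.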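 Note: compound added about 3h40 before a 20 min TNFalpha stimulation.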 The conditions noted are these: HUVEC TNFa-induced p65 nuclear translocation; cell count: measured here: nuclei count (cytotoxicity indicator), at 2.08 µM; inhibition: at 2 µM, stronger effect = higher value, 0% TNFa-plus-vehicle, 100% no-TNFa wells.
Experiment [2] in a line: inhibitors of mutant huntingtin aggregation, primary screen, imaging, exon1htt(103Q)mCFP cells, high-content imaging (AID 483;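 active = visual image review flags a hit and inhibition of aggregation exceeds 20%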;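 note: compound exposure lasted 3 days before fixation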;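 for nuclei count: percent of the per-plate median nuclei count of sample wells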). The following applies: exon1htt(103Q)mCFP cell line, aggregate imaging, at 2 µM; inhibition of aggregation: stronger effect = higher value; nuclei count: measured here: cell count, toxicity.
The nature of experiment [3]: inhibitors of E-selectin induction by TNFa, primary screen, imaging, HUVEC, immunofluorescence, MLSMR starter and 10KST1 sets (AID 487;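 active = visually confirmed hit in the image check and inhibition above 20%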;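 for inhibition: signal is fraction of cell area covered by stained E-selectin grains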;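 for nuclei count: 100% = median nuclei count of all wells on the same plate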). The following applies: HUVEC TNFalpha-induced E-selectin immunofluorescence imaging, at 2 µM; inhibition: stronger effect = higher value; nuclei count: measured here: cell number, toxicity.
The target in experiment [4] is Voltage-gated potassium channel subunit beta-2 (Rattus norvegicus) (UniProt P62483). The experiment can be described thus: KvBeta enzyme negative modulators, primary screen, biochemical, NADPH fluorescence (AID 622;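 active = fluorescence slope higher than the sample average by over 3 SD, cut at about -0.22 in these data, passing the limit was not always enough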;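 note: slope of raw intensity against log time taken from 70 to 1610 s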). The following applies: recombinant KvBeta, 4-cyanobenzaldehyde reduction, at 10 µM, stronger effect = higher value.
Voltage-gated potassium channel subunit beta-2 (Rattus norvegicus), sequence (P62483 whole entry, looked up): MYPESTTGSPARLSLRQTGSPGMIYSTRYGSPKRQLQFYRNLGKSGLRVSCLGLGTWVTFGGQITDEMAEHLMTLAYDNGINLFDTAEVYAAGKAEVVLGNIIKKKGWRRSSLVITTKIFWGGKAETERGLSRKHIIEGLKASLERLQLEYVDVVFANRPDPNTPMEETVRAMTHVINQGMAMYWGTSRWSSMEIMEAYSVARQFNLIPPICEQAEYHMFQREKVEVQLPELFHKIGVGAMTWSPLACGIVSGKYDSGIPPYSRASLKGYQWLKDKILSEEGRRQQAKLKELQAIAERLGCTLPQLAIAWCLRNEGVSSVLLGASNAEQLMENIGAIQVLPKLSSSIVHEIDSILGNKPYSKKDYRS
Experiment [5] shares this target. Put plainly: KvBeta positive modulators, primary screen, biochemical, NADPH fluorescence (AID 623;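 active = NADPH fluorescence slope more negative than the mean of all samples by about 3 SD, 99.7% confidence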;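 note: fluorescence intensity change per second fitted from 20 to 320 s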). The conditions noted are these: Recombinant KvBeta, NADPH fluorescence decrease slope, 10 min; at 10 µM; stronger effect = lower value.
Experiment [6] concerns the target Alpha-2C adrenergic receptor (Homo sapiens) (UniProt P18825). The experiment can be described thus: modulators of alpha2C/GIRK thallium flux, primary screen, cell-based, HEK293 alpha2C/GIRK1/2 (AID 624;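 active = fluorescence slope after compound addition differing from the mean of all screened samples at 99.7% confidence, in either direction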;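 note: slope of fluorescence ratio to pre-addition baseline per second over 15 to 24 s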). The conditions noted are these: thallium flux BTC fluorescence, at 10 µM, actives lie on both sides.
Experiment [7] in a line: inhibitors of Sendai virus-induced IRF3 signaling, primary screen, TLR/RLR signaling modifier project, cell-based, Sendai virus stimulus, luciferase, 10K MLSCN set (AID 602276;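 active = inhibition at or above 50% at 10 µM; inactive = inhibition below 50%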;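 note: firefly luciferase from ISG56 promoter only with Renilla not read in this screen; 0% = Sendai virus plus DMSO and 100% = medium plus DMSO without virus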). The following applies: HEK293 RL24 IRF3 luciferase reporter, at 10 µM, stronger effect = higher value.
Experiment [8] can be described thus: inhibitors of poly I:C-induced TLR3 signaling, primary screen, cell-based, poly I:C stimulus, luciferase, 10K MLSCN set (AID 602277;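 active = inhibition of the reporter signal at or above 50%; inactive = inhibition below 50%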). The conditions noted are these: HEK293-TLR3 RL24 IRF3 luciferase reporter, at 10 µM, stronger effect = higher value.

Active and inactive are the calls of the source.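 Rule for the calls, unless noted: active = inhibition above 20% together with a positive visual image hit; inconclusive = visual image hit but inhibition not above 20%; inactive = no visual image hit.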

Alpha-2C adrenergic receptor (Homo sapiens), sequence (P18825 whole entry, looked up): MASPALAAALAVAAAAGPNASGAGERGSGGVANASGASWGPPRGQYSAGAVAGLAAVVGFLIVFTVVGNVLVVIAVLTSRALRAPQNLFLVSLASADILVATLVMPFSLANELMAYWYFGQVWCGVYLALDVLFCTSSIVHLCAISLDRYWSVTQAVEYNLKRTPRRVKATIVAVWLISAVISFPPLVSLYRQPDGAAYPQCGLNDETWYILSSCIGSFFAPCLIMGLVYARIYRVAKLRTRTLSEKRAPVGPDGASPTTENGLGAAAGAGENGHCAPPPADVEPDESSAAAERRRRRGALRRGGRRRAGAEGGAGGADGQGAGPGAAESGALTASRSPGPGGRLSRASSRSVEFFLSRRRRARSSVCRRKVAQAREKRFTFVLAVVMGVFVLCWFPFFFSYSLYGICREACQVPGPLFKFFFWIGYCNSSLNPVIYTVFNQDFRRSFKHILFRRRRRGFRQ

For `COc1ccc(C)cc1NC(=O)CN1CCN(S(=O)(=O)c2ccc(Cl)cc2)CC1`, in experiment [1], the cell count is 409. The inhibition is -1.5% (inactive) in experiment [1], -76.7% (inactive) in experiment [3], 5.97% (inactive) in experiment [7] and 15.6% (inactive) in experiment [8]. For the same compound, the inhibition of aggregation in experiment [2] is 4.2% (inactive). The nuclei count in experiment [2] is 104%; in experiment [3], 98.9%. Also, the fluorescence slope in experiment [4] was -0.41 (inactive). Besides, the NADPH fluorescence slope in experiment [5] is -3e-05 (inactive). Also, the slope in experiment [6] is 0.0018 (inactive).

Consider `CC(C)(C)NC(=O)Cn1nnnc1-c1nonc1N`, for which the cell count in experiment [1] was 433. The inhibition is 9.2% (inactive) in experiment [1], -94.7% (inactive) in experiment [3], -5.7% (inactive) in experiment [7] and -10.1% (inactive) in experiment [8]. In addition, the inhibition of aggregation in experiment [2] is -5.9% (inactive). Moreover, the nuclei count in experiment [2] and in experiment [3] was 120% throughout. Further, the fluorescence slope in experiment [4] was -0.618 (inactive). Moreover, the NADPH fluorescence slope in experiment [5] is -4.6e-05 (inactive). In experiment [6], the slope is 0.00302 (inactive).

For the compound `CCOP(=O)(c1ccc(N(C)C)cc1)C(O)c1c(Cl)cccc1Cl` (centres undefined), the cell count in experiment [1] worked out at 220. Also, the inhibition in experiment [1] is -3.5% (inactive); in experiment [3], -64.5% (inactive); in experiment [7], 12.4% (inactive); in experiment [8], 19.2% (inactive). Also, the inhibition of aggregation in experiment [2] is 20% (inactive). The nuclei count was 99.5% in experiment [2] and 96.2% in experiment [3]. For the same compound, the fluorescence slope in experiment [4] is -0.521 (inactive). In addition, the NADPH fluorescence slope in experiment [5] is -3.5e-05 (inactive). In addition, the slope in experiment [6] was 0.00411 (inactive).

As for `COc1ccc(C2=CC(=O)OC3(CCCCC3)O2)cc1`, the cell count in experiment [1] worked out at 390. In addition, the inhibition was -5.3% (inactive) in experiment [1], -152% (inactive) in experiment [3], 13% (inactive) in experiment [7] and 22.7% (inactive) in experiment [8]. Moreover, in experiment [2], the inhibition of aggregation is -4.6% (inactive). Besides, the nuclei count in experiment [2] turned out to be 99.3%; in experiment [3] it was 115%. The fluorescence slope in experiment [4] is -0.475 (inactive). Further, the NADPH fluorescence slope in experiment [5] was -8.9e-05 (inactive). Further, in experiment [6], the slope is 0.0046 (inactive).

Regarding `O=C(Nc1ccccc1-c1nc2ccccc2o1)c1ccc2c(c1)OCCO2`, in experiment [1], the cell count worked out at 530. The inhibition in experiment [1] is -7.2% (inactive); in experiment [3], 48.6% (inactive); in experiment [7] it was 11.3% (inactive); in experiment [8], 13.7% (inactive). Besides, in experiment [2], the inhibition of aggregation is -29.9% (inactive). Further, the nuclei count was 99.2% in experiment [2] and 87.4% in experiment [3]. In addition, the fluorescence slope in experiment [4] was -0.131 (inactive). The NADPH fluorescence slope in experiment [5] is 1.2e-05 (inactive). Moreover, in experiment [6], the slope is 0.0146 (inactive).

For `COCc1nnc(NS(=O)(=O)c2ccc(Br)cc2)s1`, in experiment [1], the cell count was determined as 757. The inhibition is -12.1% (inactive) in experiment [1], 30.4% (inactive) in experiment [3], 18.1% (inactive) in experiment [7] and 19.6% (inactive) in experiment [8]. The inhibition of aggregation in experiment [2] was 13.5% (inactive). Moreover, the nuclei count amounted to 102% in experiment [2] and 90.2% in experiment [3]. The fluorescence slope in experiment [4] was -0.362 (inactive). For the same compound, the NADPH fluorescence slope in experiment [5] is 4.4e-05 (inactive). Also, the slope in experiment [6] is 0.00659 (inactive).

With `Cc1cc2ncc(-c3ccc(Cl)cc3)c(N)n2n1`, the cell count in experiment [1] amounted to 930. In addition, the inhibition is -1.7% (inactive) in experiment [1], -36.3% (inactive) in experiment [3], -34% (inactive) in experiment [7] and -158% (inactive) in experiment [8]. Further, the inhibition of aggregation in experiment [2] is -6% (inactive). Besides, the figures for the nuclei count in experiment [2] and in experiment [3] were 129% and 125%, respectively. Besides, the fluorescence slope in experiment [4] was -0.583 (inactive). Also, the NADPH fluorescence slope in experiment [5] was 2.1e-05 (inactive). The slope in experiment [6] was 0.00574 (inactive).

For the compound `CC1Cc2nc(SCC(N)=O)n(Cc3ccccc3)c(=O)c2S1` (centres undefined), the cell count in experiment [1] was found to be 633. For the same compound, the inhibition in experiment [1] was -14% (inactive); in experiment [3], -15.2% (inactive); in experiment [7], -2.11% (inactive); in experiment [8] it was 36% (inactive). The inhibition of aggregation in experiment [2] was 1.8% (inactive). The nuclei count in experiment [2] was 90.7%; in experiment [3] it was 113%. Besides, the fluorescence slope in experiment [4] is -0.438 (inactive). Besides, in experiment [5], the NADPH fluorescence slope is 2.5e-05 (inactive). Besides, in experiment [6], the slope was 0.00575 (inactive).

Consider `Nn1cc(-c2ccccc2)nc1SCC(=O)N1CCN(S(=O)(=O)c2ccccc2)CC1`, for which, in experiment [1], the cell count worked out at 341. Besides, the inhibition in experiment [1] is -17.9% (inactive); in experiment [3], -23.8% (inactive); in experiment [7], 8.62% (inactive); in experiment [8], 12.7% (inactive). For the same compound, in experiment [2], the inhibition of aggregation is 13.8% (inactive). The nuclei count in experiment [2] is 102%; in experiment [3], 106%. Besides, the fluorescence slope in experiment [4] was -0.421 (inactive). Besides, in experiment [5], the NADPH fluorescence slope is 4.3e-05 (inactive). The slope in experiment [6] was 0.00477 (inactive).
